Source: PubChem BioAssay (National Center for Advancing Translational Sciences (NCATS))
Shown are actives, neighbours in structure and some others; about 3% of the full set was active somewhere.
p53ts 39C kill: kills p53ts cells at the nonpermissive temperature; H1299-p53A138V viability at 39C, ATP luminescence, 24 h; Potency, µM (doses to about 46.1 µM), actives largely listed as cytotoxic; 130,000 tested, 1.5% active; AID 902; note: nearly all actives have a fitted effect of over 55% in size
Imprint erasure: inducers of genomic imprint erasure in mouse ES cells. mouse ES Peg3-LacZ reporter, beta-gal luminescence, 40 h. 110,000 tested, 0.02% active. Potency, µM (series often up to 60.7 µM), most hits filed as activators. AID 1948
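Gelatin-coated wells received 300 freshly trypsinized female ES cells with a Peg3LacZ-Neo reporter on the maternal allele, then incubated 40 hours at 37C. BetaGlo was added for 5 minutes at room temperature before a single luminescence read.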
p53ts 32C tox: cytotoxicity in p53ts cells at permissive temperature; 130,000 tested, 0.93% active; H1299-p53A138V at 32C, ATP luminescence viability, 24 h; Potency, µM (series often up to 46.1 µM), hits mostly cytotoxic; note: nearly all actives have a fitted effect of over 55% in size
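Viability by ATPlite luminescence after 24 h compound treatment (up to 46 uM) at the permissive 32C. Cells are H1299 carrying p53 A138V. Scale runs from DMSO basal to 100 uM tamoxifen as full kill; AC50 from Hill fits.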
CRE Fsk mod: modulators of forskolin-stimulated CRE signaling in CHO cells | CHO CRE-bla reporter (cAMP response element driving beta-lactamase), forskolin EC10, beta-lactamase ratio | Potency, µM (top dose mostly 38.2 µM), usual class: activators | 71,000 tested, 2.5% active | AID 662; active = well fitted activation curve with a large enough effect in the signal ratio, with a control signal flat, not every such curve was filed as active; inconclusive = small, poorly fitted or top-dose-only effect, or effect the other way, or a change in a side signal; the % refers to the signal ratio
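Beta-lactamase reporter under a cAMP responsive element in CHO cells; compounds tested in titration series against EC10 NKH 477, 3 h at 37 °C. Read-out: CCF4 FRET ratio 460nm/530nm (excitation 405nm) giving %Activity, fitted to AC50.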
IkB signaling: inhibitors of IkB signaling in ABC-DLBCL cells; 110,000 tested, 0.04% active; Potency, µM (series often up to 57.1 µM); ABC-DLBCL IkBa-CBG/CBR dual luciferase ratio, 4 h; response scale: scaled: untreated 0%, proteasome inhibitor 100%; active = well fitted curve in the direction sought with a large enough effect in the signal ratio, not every such curve was filed as active; inconclusive = small, poorly fitted or top-dose-only effect, or a change in a side signal; the % refers to the signal ratio;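 note: the direction sought is a rising ratio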
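In this assay, an IκBα–CBG68 fusion accumulates when IKK-driven degradation is blocked; native CBR normalizes for cell number. OCI-Ly3 cells were treated 4 h with compound and doxycycline, then green and red light read after Chroma-Glo addition.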
Of the large screens only hits and unclear results are named; the others gave an inactive call. Unless noted, calls come from the whole dose curve; as a rule, active = well fitted curve in the direction sought with a large enough effect; inconclusive = small, poorly fitted or top-dose-only effect, or another doubt; inactive = no such curve, though single readings can be large; an effect the other way counts as inactive or inconclusive.

COc1cc(Nc2nc3c(S(=O)(=O)c4ccc(C)c(C)c4)nnn3c3ccsc23)cc(OC)c1	none (no result: CRE Fsk mod)
CS(=O)(=O)CC[C@@H](C(=O)NCCc1ccccc1)N1Cc2ccccc2C1=O	none (no result: CRE Fsk mod)
COc1ccc(-c2nn(C)c3sc(C(=O)Nc4cccc(F)c4)cc23)cc1OC	Imprint erasure inconclusive (no result: CRE Fsk mod)
COc1cccc(NC(=O)CSc2nc3c([nH]c4ccccc43)c(=O)n2-c2cc(C)cc(C)c2)c1	none (no result: CRE Fsk mod)
CCOC(=O)CSc1nc2sc3c(c2c(=O)n1Cc1ccccc1)CC(C)CC3 (centres undefined)	none (no result: CRE Fsk mod)
CCOC(=O)c1c(NC(=O)c2cccs2)sc2c1CCC2	CRE Fsk mod 3.16µM
c1ccc2c(c1)Cc1cc3ccccc3nc1-2	p53ts 39C kill 13µM, p53ts 32C tox 7.9µM, CRE Fsk mod inconclusive (no result: IkB signaling)
CCCn1c(NC(=O)c2ccccc2)nc2ccccc21	CRE Fsk mod inconclusive, IkB signaling inconclusive
CCOc1cc2[nH]c(=S)n(CCCOC)c(=O)c2cc1OCC	CRE Fsk mod 12.6µM
O=C(NC1=NCCS1)Nc1ccccc1	p53ts 39C kill 15.8µM, p53ts 32C tox 10µM
CCOc1ccc(N2C(=O)CC(SCCN)C2=O)cc1 (centres undefined)	p53ts 39C kill 12.6µM, p53ts 32C tox 12.6µM (no result: Imprint erasure)
COc1ccc2[nH]c3nc(SCc4nnc(-c5ccc(C)cc5)o4)nnc3c2c1	CRE Fsk mod 1µM (no result: Imprint erasure)
COc1ccc(CNc2ncnc3c2cnn3-c2ccc(Cl)cc2)cc1	none (no result: CRE Fsk mod)
CCCn1c(N2CCN(CC(=O)c3c(C)n(C)c4ccccc34)CC2)nc2c1c(=O)[nH]c(=O)n2C	CRE Fsk mod 7.9µM
COc1ccc(-c2nnc(-c3cccs3)o2)cc1OC	p53ts 39C kill inconclusive, p53ts 32C tox inconclusive, CRE Fsk mod inconclusive, IkB signaling inconclusive
CCOc1cccc(CC(=O)NCc2ccc3c(c2)CCN3C(C)=O)c1OCC	none (no result: CRE Fsk mod)
COc1cc(C2c3c(-c4cc(C)cc(C)c4O)n[nH]c3C(=O)N2CCCO)cc(OC)c1OC (centres undefined)	none
Cc1cc(Cl)ccc1NC(=O)CCCn1nc(C)c2c(C)n(-c3ccccc3)nc2c1=O	p53ts 39C kill inconclusive (no result: CRE Fsk mod)
Cc1ccc(C)c(N2CCN(C(=O)C3CCN(c4nc(-c5ccc(C(C)C)cc5)no4)CC3)CC2)c1	none (no result: CRE Fsk mod)
Cc1cc(C)cc(NS(=O)(=O)c2ccc3[nH]cc(C(=O)NCc4ccccc4Cl)c(=O)c3c2)c1	none (no result: CRE Fsk mod)
COc1ccc2c(c1)CCc1c(C(=O)Nc3c(C)nn(Cc4c(Cl)cccc4Cl)c3C)noc1-2	IkB signaling inconclusive (no result: CRE Fsk mod)
COC(=O)[C@@]1(Cc2ccccc2)[C@H]2c3cc(C(=O)N4CCCC4)[nH]c3C[C@H]2CN1C(=O)c1ccccc1	CRE Fsk mod 2µM (no result: IkB signaling)
O=C(Nc1cccc(Cl)c1Cl)c1cc(S(=O)(=O)N2CCCCC2)ccc1F	none (no result: CRE Fsk mod)
Cc1ccc(-c2nnc(N3CCOCC3)c3ccccc23)cc1S(=O)(=O)NCC1CCCO1 (centres undefined)	CRE Fsk mod 3.16µM
CCCCCOC(=O)c1[nH]c2c(c1C)C(=O)C(C(=O)OC)C(C)C2 (centres undefined)	CRE Fsk mod inconclusive, IkB signaling inconclusive
CCN(Cc1nc2ccccc2c(=O)[nH]1)Cc1nc2cc(OC)c(OC)cc2c(=O)[nH]1	CRE Fsk mod 3.98µM
Cc1ccc(S(=O)(=O)c2c(N)n(CCN3CCOCC3)c3nc4ccccc4nc23)cc1C	none
Cc1ccc(-c2nc(SCC(=O)Nc3cc(C)on3)c3c(=O)n(C)c(=O)n(C)c3n2)cc1	none (no result: CRE Fsk mod)
COc1ccc(Cc2c(C)nn(-c3nc(C)c(C(=O)Nc4cccc(C(C)=O)c4)s3)c2C)cc1	p53ts 39C kill inconclusive (no result: CRE Fsk mod)
COc1cc2oc(=O)c(CC(=O)NCCc3ccccc3F)c(C)c2cc1OC	none (no result: CRE Fsk mod)
CCN(CC)CCn1c(NCc2ccc(OC)cc2)nc2ccccc21	none
Cc1cc(C)c(OCC(=O)Nc2cccc(-c3nc4ncccc4o3)c2)c(Br)c1	IkB signaling inconclusive (no result: CRE Fsk mod)
CCCCCn1c(NCc2ccc(OC)cc2)nc2ccccc21	p53ts 39C kill 16µM, p53ts 32C tox inconclusive, IkB signaling inconclusive (no result: CRE Fsk mod)
Cc1ccc2c(c1)N(CCC(=O)NCCCOC(C)C)C(=O)C(C)O2 (centres undefined)	CRE Fsk mod 12.6µM
O=C(NC1=NCCS1)c1csc2ccccc12	p53ts 39C kill inconclusive, p53ts 32C tox 12.6µM (no result: Imprint erasure, CRE Fsk mod, IkB signaling)
CCc1ccc(OCc2nc(-c3ccccn3)no2)c(Br)c1	p53ts 39C kill 10µM, p53ts 32C tox 15.8µM
CN(C)c1ccc(Nc2nc(-c3cccnc3)cs2)cc1	p53ts 39C kill 3.16µM, p53ts 32C tox 3.16µM, CRE Fsk mod inconclusive
CCc1nc(SCc2cccnc2)c2c(=O)n(C)c(=O)n(C)c2n1	CRE Fsk mod 2.51µM
COc1ccc(NC(=O)c2ccco2)cc1NC(=O)c1cc(OC)c(OC)c(OC)c1	IkB signaling inconclusive (no result: CRE Fsk mod)
CCCCN(C)CCCNC(=O)C1CCN(c2nc3ccc(CC)cc3s2)CC1	p53ts 39C kill inconclusive, p53ts 32C tox 12.6µM, IkB signaling inconclusive (no result: CRE Fsk mod)
CCOc1ccccc1CNCc1cccn1-c1nnc(N2CCN(c3ccccc3)CC2)s1	p53ts 39C kill inconclusive, IkB signaling inconclusive (no result: CRE Fsk mod)
CN(C)c1ccc(-c2ccncc2)cc1	none
COc1cccc(O)c1O	p53ts 39C kill 6.31µM, p53ts 32C tox 5.01µM (no result: CRE Fsk mod, IkB signaling)
CCn1c2ccccc2c2nnc(SCC(=O)NCCOC)nc21	CRE Fsk mod inconclusive
Cc1ccccc1-c1nc(Nc2ccncc2)c2ccccc2n1	CRE Fsk mod 4µM
COCCCN1C(=O)c2[nH]nc(-c3cc(C)cc(C)c3O)c2C1c1ccc(O)c(OC)c1 (centres undefined)	CRE Fsk mod 10µM
CCOc1ccccc1CN1CCc2nc(Nc3ccc4c(c3)OCCO4)ncc2C1	IkB signaling inconclusive (no result: CRE Fsk mod)
CCCn1c2ccccc2c2nnc(SCC(=O)OC)nc21	CRE Fsk mod 2µM
C=CCn1cnc2c(c1=O)c1nc3ccccc3nc1n2/N=C/c1ccccn1	CRE Fsk mod 2.51µM
COc1ccc(-n2ncc3c(NC4CCCC4)ncnc32)cc1	p53ts 39C kill 2µM, p53ts 32C tox 5.01µM (no result: CRE Fsk mod)
COc1ccc(/C=C(\NC(=O)c2ccccc2)C(=O)NC2CCCCC2)cc1	none (no result: CRE Fsk mod)
CCN(C(=O)c1c(C)oc2ncnc(N3CCCCC3)c12)c1cc(C)ccc1C	IkB signaling inconclusive (no result: CRE Fsk mod)
